Reference: PubChem BioAssay (EPA / NIEHS)
The source made the active and inactive calls. How the source made its calls: active means hit-call score of the fitted dose curve at least 0.9, where 1 is the maximum; inactive means score below 0.9.

Columns and labels:
[1] = read-out: Interleukin-8 (IL8), CXCL8 (gene 3576); test: BSK_CASM3C_IL8: BioMAP Diversity Plus: CASM3C Assay for Interleukin-8 (IL8) Biomarker Activity (AID 2283042); conditions: primary human coronary artery smooth muscle cells; actives raise or lower the signal;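 further: IL-8 protein level quantified by ELISA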
[2] = read-out: Human Leukocyte Antigen - DR isotype (HLADR), HLA-DRA (gene 3122); test: BSK_CASM3C_HLADR: BioMAP Diversity Plus: CASM3C Assay for Human Leukocyte Antigen - DR isotype (HLADR) Biomarker Activity (AID 2283043); conditions: primary human coronary artery smooth muscle cells; actives raise or lower the signal;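 further: cell-surface HLA-DR protein level quantified by ELISA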
[3] = read-out: Macrophage colony-stimulating factor (MCSF), CSF1 (gene 1435); test: BSK_CASM3C_MCSF: BioMAP Diversity Plus: CASM3C Assay for Macrophage colony-stimulating factor (MCSF) Biomarker Activity (AID 2283044); conditions: primary human coronary artery smooth muscle cells; actives raise or lower the signal;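 further: M-CSF protein amount quantified by ELISA after 24 h exposure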
[4] = read-out: Low-density lipoprotein receptor (LDLR), LDLR (gene 3949); test: BSK_CASM3C_LDLR: BioMAP Diversity Plus: CASM3C Assay for Low-density lipoprotein receptor (LDLR) Biomarker Activity (AID 2283045); conditions: primary human coronary artery smooth muscle cells; actives raise or lower the signal;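 further: LDLR protein level on the cell surface quantified by ELISA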
[5] = read-out: Monocyte Chemoattractant Protein-1 (MCP1), CCL2 (gene 6347); test: BSK_CASM3C_MCP1: BioMAP Diversity Plus: CASM3C Assay for Monocyte Chemoattractant Protein-1 (MCP1) Biomarker Activity (AID 2283046); conditions: primary human coronary artery smooth muscle cells; actives raise or lower the signal;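 further: MCP-1 level quantified by ELISA 24 h after dosing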
[6] = BSK_CASM3C_Proliferation: Cell Proliferation Assessment in the BioMAP Diversity Plus: CASM3C Assay (AID 2283047); conditions: primary human coronary artery smooth muscle cells;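 further: sulforhodamine B total protein stain as relative cell number at 560 nm; sub-confluent cells exposed 48 h before staining; fitted both ways against DMSO so gain or loss of cell number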
[7] = read-out: Monokine induced gamma interferon (MIG), CXCL9 (gene 4283); test: BSK_CASM3C_MIG: BioMAP Diversity Plus: CASM3C Assay for Monokine induced gamma interferon (MIG) Biomarker Activity (AID 2283048); conditions: primary human coronary artery smooth muscle cells; actives raise or lower the signal;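 further: MIG protein level measured by ELISA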
[8] = read-out: serum amyloid A (SAA), SAA1 (gene 6288); test: BSK_CASM3C_SAA: BioMAP Diversity Plus: CASM3C Assay for serum amyloid A (SAA) Biomarker Activity (AID 2283049); conditions: primary human coronary artery smooth muscle cells; actives raise or lower the signal;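 further: SAA protein level quantified by ELISA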
[9] = BSK_CASM3C_SRB: Viability Assessment in the BioMAP Diversity Plus: CASM3C Assay (AID 2283050); conditions: primary human coronary artery smooth muscle cells;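 further: total protein by SRB staining as cytotoxicity measure in parallel cultures; cells exposed to compound for 24 h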
[10] = read-out: Thrombomodulin, THBD (gene 7056); test: BSK_CASM3C_Thrombomodulin: BioMAP Diversity Plus: CASM3C Assay for Thrombomodulin Biomarker Activity (AID 2283051); conditions: primary human coronary artery smooth muscle cells; actives raise or lower the signal;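 further: thrombomodulin protein level measured by ELISA 24 h after dosing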
[11] = read-out: Tissue Factor, F3 (gene 2152); test: BSK_CASM3C_TissueFactor: BioMAP Diversity Plus: CASM3C Assay for Tissue Factor Biomarker Activity (AID 2283052); conditions: primary human coronary artery smooth muscle cells; actives raise or lower the signal;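 further: cell surface tissue factor protein level read by ELISA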
[12] = read-out: Interferon-gamma inducible Protein 10 (IP10), CXCL10 (gene 3627); test: BSK_hDFCGF_IP10: BioMAP Diversity Plus: hDFCGF Assay for Interferon-gamma inducible Protein 10 (IP10) Biomarker Activity (AID 2283053); conditions: primary human foreskin fibroblasts; actives raise or lower the signal
Summary of the method: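 Primary foreskin fibroblasts, human; 24 h compound exposure; IP-10 by ELISA; bidirectional fit vs DMSO.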

[13] = read-out: Urokinase-type plasminogen activator receptor (uPAR), PLAUR (gene 5329); test: BSK_CASM3C_uPAR: BioMAP Diversity Plus: CASM3C Assay for Urokinase-type plasminogen activator receptor (uPAR) Biomarker Activity (AID 2283054); conditions: primary human coronary artery smooth muscle cells; actives raise or lower the signal;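 further: cell-surface uPAR protein level quantified by ELISA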
[14] = read-out: Vascular cell adhesion molecule 1 (VCAM1), VCAM1 (gene 7412); test: BSK_CASM3C_VCAM1: BioMAP Diversity Plus: CASM3C Assay for Vascular cell adhesion molecule 1 (VCAM1) Biomarker Activity (AID 2283055); conditions: primary human coronary artery smooth muscle cells; actives raise or lower the signal;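 further: VCAM-1 protein level quantified by ELISA on the cells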
[15] = read-out: Collagen III, COL3A1 (gene 1281); test: BSK_hDFCGF_CollagenIII: BioMAP Diversity Plus: hDFCGF Assay for Collagen III Biomarker Activity (AID 2283056); conditions: primary human foreskin fibroblasts; actives raise or lower the signal
Summary of the method: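 Human foreskin primary fibroblasts were exposed to test chemicals for 24 h, after which collagen III was quantified by ELISA. Activity was fitted bidirectionally against DMSO as negative control and baseline.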

[16] = read-out: Epidermal growth factor receptor (EGFR), EGFR (gene 1956); test: BSK_hDFCGF_EGFR: BioMAP Diversity Plus: hDFCGF Assay for Epidermal growth factor receptor (EGFR) Biomarker Activity (AID 2283057); conditions: primary human foreskin fibroblasts; actives raise or lower the signal
Summary of the method: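 hDFCGF system, primary human foreskin fibroblasts; compound 24 h; EGFR measured by ELISA; DMSO = negative control/baseline; bidirectional fitting.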

[17] = read-out: Interleukin-8 (IL8), CXCL8 (gene 3576); test: BSK_hDFCGF_IL8: BioMAP Diversity Plus: hDFCGF Assay for Interleukin-8 (IL8) Biomarker Activity (AID 2283058); conditions: primary human foreskin fibroblasts; actives raise or lower the signal
Summary of the method: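 hDFCGF human dermal fibroblasts; 24 h chemical exposure; IL-8 by ELISA; bidirectional curve fit vs DMSO baseline; gain or loss of signal scored.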

[18] = BSK_hDFCGF_Proliferation: Cell Proliferation Assessment in the BioMAP Diversity Plus: hDFCGF Assay (AID 2283059); conditions: primary human foreskin fibroblasts;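 further: curves fitted for both rise and fall of signal versus DMSO baseline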
Summary of the method: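 Total protein read at 560 nm after 0.1% SRB staining of TCA-fixed human skin fibroblasts, […]. Activity is fitted in both directions relative to DMSO as baseline.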

[19] = read-out: Macrophage colony-stimulating factor (MCSF), CSF1 (gene 1435); test: BSK_hDFCGF_MCSF: BioMAP Diversity Plus: hDFCGF Assay for Macrophage colony-stimulating factor (MCSF) Biomarker Activity (AID 2283060); conditions: primary human foreskin fibroblasts; actives raise or lower the signal
Summary of the method: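 Human foreskin primary fibroblasts were treated with test chemical for 24 h, and M-CSF was then measured by ELISA. Data were fitted bidirectionally against DMSO as the negative control and activity baseline.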

[20] = BSK_hDFCGF_SRB: Viability Assessment in the BioMAP Diversity Plus: hDFCGF Assay (AID 2283061); conditions: primary human foreskin fibroblasts;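 further: cells exposed to compound for 24 h before the read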
Summary of the method: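 Human foreskin primary fibroblasts were treated with compound and assessed 24 h after dosing. Total protein was measured by sulforhodamine B staining (0.1% SRB after 10% TCA fixation, 560 nm read) as a cytotoxicity marker, with bidirectional fitting against DMSO baseline.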

Measured: AC50

COc1ccc(S(=O)(=O)N2C(=O)[C@@](c3ccccc3OC)(N3C[C@H](O)C[C@H]3C(=O)N(C)C)c3cc(Cl)ccc32)c(OC)c1
active: [18] 30.5 µM
not listed: [20]
inactive: all other assays above

CCCCCCC(=O)OCC
not listed: [12] | [20]
inactive: all other assays above

O=[N+]([O-])C(CO)(CO)CO
active: [18] 14.1 µM
not listed: [12] | [20]
inactive: all other assays above

CCCCC(CC)COC(=O)CC(C(=O)OCC(CC)CCCC)S(=O)(=O)O (stereo unspecified)
active: [12] 7.42 µM | [15] 8.52 µM | [17] 12.9 µM | [18] 10 µM | [19] 9.34 µM | [20] 24.4 µM
not listed: [16]
inactive: all other assays above

CCNc1cccc(C)c1
not listed: [12] | [20]
inactive: all other assays above

Cc1c(C(=O)O)c(O)cc2c1C(=O)c1c(O)c([C@@H]3O[C@H](CO)[C@@H](O)[C@H](O)[C@H]3O)c(O)c(O)c1C2=O
active: [18] 3.88 µM
inactive: all other assays above

NCCO
active: [10] 0.937 µM
not listed: [12] | [20]
inactive: all other assays above

C1CCC(SSC2CCCCC2)CC1
active: [2] 30.5 µM | [5] 31.5 µM | [6] 34.1 µM | [10] 14.8 µM | [12] 30.4 µM | [14] 28.8 µM | [15] 11.7 µM | [18] 15.9 µM | [19] 20 µM | [20] 32.2 µM
inactive: [1] | [3] | [4] | [7] | [8] | [9] | [11] | [13] | [16] | [17]

CN1CCCC1=O
not listed: [12] | [20]
inactive: all other assays above

Cc1cc(NC(=O)C(=O)O)cc(C)c1Oc1ccc(O)c2c1CCC2
not listed: [12] | [20]
inactive: all other assays above

CCCCCCCCCCCCCO
active: [3] 34.5 µM | [5] 33.3 µM | [6] 34.2 µM | [9] 34.4 µM | [10] 20.6 µM | [12] 13.2 µM | [14] 28.3 µM | [15] 12.9 µM | [17] 29.9 µM | [18] 8.61 µM | [19] 13.7 µM | [20] 13.1 µM
inactive: [1] | [2] | [4] | [7] | [8] | [11] | [13] | [16]

CCCCCC(=O)O
inactive: all assays above

O=c1[nH]cc(F)c(=O)[nH]1
active: [6] 13.7 µM | [18] 9.52 µM
inactive: all other assays above

Cc1cccc([N+](=O)[O-])c1C
inactive: all assays above

CCCCN(CCCC)CCCC
inactive: all assays above

NC(=O)Cn1c(=O)cc(CCN2CCN(c3nccc4sccc34)CC2)c2ccc(F)cc21
active: [4] 27.5 µM
not listed: [12] | [20]
inactive: all other assays above

CC(=O)OC/C=C(\C)CCC=C(C)C
active: [18] 0.597 µM
not listed: [12] | [20]
inactive: all other assays above

Cc1nc(-c2ccc3c(c2)CCN(CCC2CCC(NC(=O)/C=C/c4ccc(F)cc4)CC2)CC3)no1 (stereo unspecified)
active: [2] 9.3 µM | [5] 13.8 µM | [6] 5.83 µM | [7] 11.7 µM | [8] 9.3 µM | [9] 9.3 µM | [14] 6.35 µM
inactive: all other assays above

CCCCOC(=O)CCCCCCCCC(=O)OCCCC
inactive: all assays above

Cc1cc(=O)[nH]c(=S)[nH]1
inactive: all assays above

Nc1ccc(S(=O)(=O)c2ccc(N)cc2)cc1
not listed: [12] | [20]
inactive: all other assays above

Nc1ccccc1N
active: [14] 4.05 µM | [18] 16 µM
not listed: [12] | [20]
inactive: all other assays above

CC(=O)Oc1ccccc1C(=O)O
inactive: all assays above

COc1cc(C=O)ccc1O
inactive: all assays above

C=CCc1ccc(O)c(OC)c1
inactive: all assays above

CCCCCCCCCCCC(=O)OC
active: [18] 28.9 µM
not listed: [12] | [20]
inactive: all other assays above

CC(=O)OCCOCCOCCOC(C)=O
inactive: all assays above

COc1cc(-c2nc(NC(=O)c3cc4cc(C)cc(C)c4n3CC(=O)O)sc2CCC2CCCCC2)c(OC)cc1Cl
inactive: [10] | [11] | [16]
active: [1] 7.07 µM | [2] 5.92 µM | [3] 22.9 µM | [4] 4.25 µM | [5] 8.09 µM | [6] 10.8 µM | [7] 11.7 µM | [8] 8.47 µM | [9] 7.05 µM | [12] 0.46 µM | [13] 6.56 µM | [14] 10.2 µM | [15] 0.203 µM | [17] 2.36 µM | [18] 0.128 µM | [19] 0.42 µM | [20] 0.771 µM
